Only some compounds are listed: those with a hit (about 3.4% of all), similar ones and a draw of the others.
PGC1a acetyl inh – modulators of PGC1a acetylation; AID 651687; 350,000 compounds, 0.17% hits; U2OS PGC1a acetylation, AlphaScreen anti-acetyl-lysine; with virally co-expressed GCN5 acetyltransferase; inhibition, % at 15.6 µM;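 active = every replicate shows inhibition of at least 40%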;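 note: 0% = neutral control wells and 100% = positive control wells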
PAX8 reporter – lowers PAX8-driven luciferase in RMG-I cells; RMG-I TPO-luciferase reporter, SteadyGlo, 24 h; inhibition, % at 12.6 µM; 360,000 compounds, 1.2% hits;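 active = mean replicate inhibition at least 60% with every replicate also reaching 60%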;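 note: luciferase light reporting Pax8 driven TPO promoter activity; plate controls were median of neutral control wells for no effect and mitoxantrone controls for full effect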
LGR2 inh – inhibitors of bursicon-induced Drosophila LGR2 receptor cAMP signaling | inhibition, % at 9.99 µM | 380,000 compounds, 0.35% hits | HEK293 LGR2, CRE-luciferase, bursicon-stimulated, 4 h | AID 720647;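 active = drop in luminescence signal, shown as inhibition above about 50% in the replicate tests, limit read from the data, passing the limit was not always enough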;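 note: agonist challenge used bursicon conditioned medium at about half maximal strength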
EWS-Fli inh – EWS/Fli transcriptional activity inhibition; A673 NR0B1-luciferase reporter, viability-normalised; 350,000 compounds, 0.67% hits; AID 651661; inhibition, % at 12.6 µM;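 active = mean inhibition of at least 50% after viability correction, with every replicate also passing that limit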;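 note: firefly luciferase signal divided by Alamar Blue viability fluorescence both relative to DMSO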
SIRT5 inh – sirtuin-5 (human) deacylase inhibition; Q9NXA8; Purified SirT5, succinyl-peptide AMC, trypsin-coupled fluorescence; inhibition, % at 15 µM; 330,000 compounds, 1.1% hits; AID 652115; in the data active = inhibition above about 15%
Target sequence (Q9NXA8 whole entry, looked up): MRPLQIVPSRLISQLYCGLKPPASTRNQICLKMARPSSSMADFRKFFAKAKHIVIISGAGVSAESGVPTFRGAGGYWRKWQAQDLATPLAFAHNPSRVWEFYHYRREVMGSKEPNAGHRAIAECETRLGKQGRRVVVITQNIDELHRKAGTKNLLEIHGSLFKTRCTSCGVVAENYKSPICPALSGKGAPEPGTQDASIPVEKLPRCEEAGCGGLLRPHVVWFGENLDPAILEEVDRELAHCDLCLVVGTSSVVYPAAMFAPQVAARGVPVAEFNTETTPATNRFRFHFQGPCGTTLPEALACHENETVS
Ecoli rRNA inh – inhibits bacterial ribosomal RNA function over humanized ribosomes; E. coli WT GFP vs humanized-ribosome RFP mutants, fluorescence, 24 h; stronger effect = lower value; DMSO median 0, no signal -100; GFP signal change (wild-type ribosome), % (test concentration not listed); 350,000 compounds, 1.6% hits; AID 720706;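 active = significant combined selectivity score with lowered wild-type GFP, culture density cut under 30%, mutant RFP and density less affected; inactive = any of these conditions unmet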
An asterisk follows results filed as active; ? = inconclusive; / = no result given; ! = not active in a repeat.

SMILES	PGC1a acetyl inh	PAX8 reporter	LGR2 inh	EWS-Fli inh	SIRT5 inh	Ecoli rRNA inh
C=CCC1=C/C(=C\c2c(N)n3nc(CC(=O)N4CCCC4)sc3nc2=O)C=C(OC)C1=O	7	12	-5	/	20*	-4
COc1ccc2c3c(n(C)c2c1)[C@@H](CO)N(Cc1ccccc1F)CC31CCN(C(=O)C2CCC2)CC1	-12	/	-2	21	5	1
O=C(O)C1CSC(c2ccco2)N1 (centres undefined)	/	2	6	-10	16*	24
Nc1cccnc1S(=O)(=O)c1ccccc1	3	-3	-2	-8	-3	14
Cc1cccc(NC(=O)CCc2ccc(N3C(N)=NC(N)=NC3(C)C)cc2)c1	/	65*	9	?	-6	2
C[C@H]1CN([C@@H](C)CO)C(=O)Cc2cc(NC(=O)CCC(F)(F)F)ccc2O[C@H]1CN(C)S(=O)(=O)c1ccc(Cl)cc1	2	?	5	56*	7	-1
N#Cc1c(C#N)c(SSc2c(C#N)c(C#N)c(N)n2-c2ccccc2)n(-c2ccccc2)c1N	-2	-24	2	51*	-1	4
O=C(COc1ccc(Cl)cc1Cl)NC(=S)N1CCCc2ccccc21	/	/	-24	-28	-3	-26*
COc1cc(C2CC(=O)c3c(ccc4ccccc34)N2)ccc1O (centres undefined)	1	18	9	/	/	/
Cc1c(NC(=O)c2ccc(-c3ccc([N+](=O)[O-])cc3Cl)o2)c(=O)n(-c2ccccc2)n1C	-13	-8	-7	13	7	-22*
O=C(Nc1ccc2c(c1)CCC2)c1cccc(OC(F)F)c1	-7	-229	-91	-102	-1	-24*
C[C@H](CO)N1C[C@H](C)[C@@H](CN(C)C(=O)C2CCCCC2)Oc2cc(-c3ccc(C(=O)N(C)C)cc3)ccc2S1(=O)=O	2	/	11	-7	1	-5
CC1CCCCN1CCCNC(=O)Cn1c(=O)c2cccn2c2ccccc21 (centres undefined)	-3	6	-19	/	21*	11
COc1ccc(C2C(C(=O)Nc3cccc(OC)c3)c3ccccc3C(=O)N2C)cc1 (centres undefined)	-5	12	3	5	-3	7
O=C(c1cnc(N2CCN(c3ncccn3)CC2)c2ccccc12)N1CCN(c2ncccn2)CC1	-2	27	/	/	/	/
O=C1N[C@@H](Cc2c[nH]c3ccccc23)COC(=O)[C@@H](Cc2ccc(F)cc2)CC/C=C/C[C@@H]1CC(=O)N(CCO)Cc1ccccc1	/	75*	16	10	-3	0
Cc1noc(C)c1NC(=O)Nc1ccc2c(c1)C(=O)N([C@@H](C)CO)C[C@H](C)[C@@H](CN(C)Cc1ccc(Cl)c(Cl)c1)OCCCC[C@H](C)O2	-4	-15	8	6	15*	-21
COc1ccc2c(c1)CCC1=C2NC(=S)NC1c1ccc(N(C)C)cc1 (centres undefined)	/	17	1	-1	15*	-4
C/C=C/c1ccc([C@H]2[C@@H](CO)N(C(=O)c3cnccn3)C23CN(C(=O)C2CC2)C3)cc1	/	/	-2	-7	-4	-1
CCOC(=O)c1csc(Nc2nc3ccc(F)cc3s2)n1	-13	-40	/	/	/	/
C[C@@H]1CN([C@@H](C)CO)C(=O)c2cc(NC(=O)Nc3ccc(C(F)(F)F)cc3)ccc2O[C@@H](C)CCCCO[C@H]1CN(C)Cc1ccc(Cl)c(Cl)c1	-4	93*	9	-4	-5	0
CN(C)CC(=O)N1CC2(C1)[C@H](c1ccccc1)[C@H](CO)N2S(=O)(=O)c1ccccc1	/	/	9	-10	3	2
CCc1ccc(/C=C/C(=O)C2C(=O)c3ccccc3C2=O)cc1	/	/	62*	/	/	/
C[C@@H]1CN([C@H](C)CO)C(=O)c2cccc(NC(=O)CCCCCC(=O)Nc3ccccc3N)c2O[C@@H]1CN(C)Cc1ccc(C(F)(F)F)cc1	-11	56	-13	-17	/	-2
CN1C(=O)c2cc(NS(C)(=O)=O)ccc2OC[C@@H]2O[C@@H](CC(=O)NC3CCCCC3)CC[C@H]21	/	-4	0	5	-7	0
SMILES	PGC1a acetyl inh	PAX8 reporter	LGR2 inh	EWS-Fli inh	SIRT5 inh	Ecoli rRNA inh
O=C(c1ccc(F)cc1)C(CN1CCOCC1)c1ccccc1 (centres undefined)	60*	/	58*	57*	1	6
COc1ccc(C(=O)c2cc3ccc(O)cc3oc2=O)cc1	7	/	-7	0	15	-18*
O=C(CC(F)(F)F)N1C[C@@H]2[C@H](c3ccccc31)[C@@H](CO)N2C(=O)c1cccnc1	10	-27	-4	-18	0	2
CC(=O)Nc1ccc(C=NNc2nnc(NN=Cc3ccc(NC(C)=O)cc3)c3ccccc23)cc1	/	-13	?	29	0	-16*
CCC(=O)N1CC(=O)N2[C@H](CO)[C@H](c3ccc(C#CCC(C)C)cc3)[C@@H]2C1	-2	-9	-3	1	16*	3
CC1=NN(C(N)=S)C(=O)C1N=Nc1cccc(C(=O)O)c1 (centres undefined)	3	21	61*	32	24*	14
COc1ccc2sc(NC(=O)c3ccco3)nc2c1	3	/	75*	39	-1	8
O=C(NCc1ccccc1)c1ccc([N+](=O)[O-])cc1	/	-12	-5	-8	/	-6
COc1ccc(C2=NN(C(=O)CN3CCCCC3)C(c3ccc(C)cc3)C2)cc1 (centres undefined)	2	9	1	-2	2	-20
O=C(N[C@H]1CC[C@H](CCNS(=O)(=O)c2ccc(F)cc2)O[C@H]1CO)c1cnccn1	0	12	6	0	0	6
O=C(O)C1CCCCC1C(=O)Nc1ccc(OCc2ccccc2)cc1 (centres undefined)	6	-68	-3	-28	/	-24*
Fc1ccc(-c2ccc(C3[C@@H]4CN(Cc5nccs5)C[C@H]3N4)cc2)cc1 (some centres undefined)	3	63*!	-35	-3	-5	-18
COc1ccc(NC(=O)N(C)C[C@H]2Oc3c(NC(=O)NC(C)C)cccc3C(=O)N([C@@H](C)CO)C[C@@H]2C)cc1	-3	-5	-8	-6	-2	3
COCC(=O)N1C[C@@H](C)[C@H](OC)CN(C)C(=O)c2cc(NC(=O)c3ccc(OC)cc3)ccc2OC[C@@H]1C	0	-7	-7	1	-2	0
Cc1ccccc1NC(=S)N(Cc1cccs1)C1CCCC1	-2	12	-3	-2	-6	-24*
Cc1ccccc1S(=O)(=O)NCC[C@H]1CC[C@@H](NC(=O)C2CC2)[C@H](CO)O1	3	2	10	-3	1	1
COc1ccccc1NC(=O)N1CCCCN2[C@H](CO)[C@@H](c3ccc(C#Cc4ccccc4)cc3)[C@H]2C1	-8	8	9	/	-2	-34
